# Experimental data published in PubChem BioAssay (NCI).
# About 83,000 compounds went through this panel and 20% of them were active in at least one assay; those are over-represented in the sample as a whole.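 The endpoint reported here, percent growth, reads 100 for growth as untreated, 0 for no net growth and -100 for all cells dead.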 Values without a mark were called inactive. The source made the active and inactive calls.
# Tested on: COLO 205 colon
# Assay: NCI-60 one-dose screen, 48 h (100 = growth as untreated, 0 = no growth, -100 = all killed)
# Settings: 10 µM
# Method: Cells are grown in 96 well plates and exposed to the test compound for 48 hours. Compounds are tested at a single concentration, which is 10^-5 M for most compounds. The reported endpoint is percent growth (GI% or GIPRCNT), where numbers from 0 - 100% represent growth inhibition, and numbers from -100% - 0 represent cell death. For example, a value of 40 represents 60% growth inhibition. A value of 0 means no net growth occurred over the course of the experiment. A value of -40 indicates 40% of cells at the beginning of the experiment died by the end of the experiment. A value of -100 means all cells are dead at the end of the experiment.
# NCI-60 Human Tumor Cell Lines Screen was performed using the standard one-dose NCI protocol, which is described in more detail at https://dtp.cancer.gov/discovery_development/nci-60/default.htm.
# Compounds with GIPRCNT values below 10 were considered active. Activity score was based on GIPRCNT using the following formula: […]
# Score is 0 for GIPRCNT values of 100 or above, 50 for GIPRCNT values of 0, and 100 for GIPRCNT values of -100.
row,SMILES,growth
1,CCOC(=O)c1cc(C(=O)c2cc(OC)c(OC)c(OC)c2)n2nc(C)ccc12,-39.4% (active)
2,COc1ccc(-c2nn(-c3cccc(Cl)c3)cc2-c2c(C#N)c(=O)n3[nH]c(-c4ccc(C)cc4)nc3c2C#N)cc1,15.9%
3,COc1cc2c3c(n(C4CCNCC4)c(=O)c2cc1OC)-c1cc2c(cc1C3=O)OCO2,-83% (active)
4,CC(C)(C)c1ccc(S(=O)(=O)N[C@H]2CC[C@H]3[C@@H]4CCc5cc(O)c([N+](=O)[O-])cc5[C@H]4CC[C@]23C)cc1,96.4%
5,Cc1ccc(NCCN(C)CC(C)O)c2c(=O)c3ccc(Cl)cc3sc12 (stereo not given),-78% (active)
6,COc1cc(C)ccc1Oc1nc(Nc2ccc(N3CCOCC3)cc2)ncc1NC(=O)Nc1cc(C(F)(F)F)cc(C(F)(F)F)c1,109%
7,COc1cc(C(=O)N2CCN(c3cc4c(cc3F)c(=O)c(C(=O)NO)cn4C3CC3)CC2)cc(OC)c1OC,104%
8,CCN(CC)CCNc1ccc(C)c2sc3cc(Cl)ccc3c(=O)c12,-67.3% (active)
9,O=C1/C=C/[C@@H](O)[C@@H]2C[C@@H](O)C[C@H]2/C=C/CCC[C@H](C(F)(F)F)O1,-44.6% (active)
10,Cc1cc(NC(=O)c2ccc(C)c(Nc3nccc(-c4cccnc4)n3)c2)cc(-n2cnc(C)c2)c1,4.18% (active)
11,CC1/C=C/C=C/C=C/C=C/C=C/C=C/C=C/C(O[C@@H]2O[C@H](C)[C@H](O)[C@@H](O)[C@@H]2N)CC(O)C(C(=O)O)C(O)CC(=O)CC(O)CC(O)CC(O)CC(=O)CCCC(=O)CC(=O)OC1C(C)CC(C)C(O)CC(=O)c1ccc(N)cc1 (stereo not given in full),-83.2% (active)
12,CN(C)c1ncnc2c1nnn2C1OC(CO)C(O)C1O (stereo not given),-80.9% (active)
13,CCCN(CCC)C(=O)[C@H](CC)[C@@H]1CC[C@@H](C)[C@@H]([C@H](C)[C@@H](O)[C@@H](C)C(=O)[C@H](CC)C2O[C@]3(C=C[C@@H](O)[C@]4(CC[C@@](C)([C@H]5CC[C@](O)(CC)[C@H](C)O5)O4)O3)[C@H](C)C[C@@H]2C)O1 (stereo not given in full),-64.2% (active)
14,COc1cc(C(=O)/C(C)=C/c2c[nH]c3ccccc23)cc(OC)c1OC,-39.2% (active)
15,O=C1c2ccccc2C(=O)c2c1ccc(C(Br)Br)c2[N+](=O)[O-],69.6%
16,CCOC(=O)N/N=C/c1ccc(OC)c(OC)c1,117%
17,Cc1ccc(NC(=S)NNC(=S)Nc2ccc(C)cc2)cc1,84.3%
18,Cc1ccc(S(=O)(=O)N(C)CCCCCC(=O)O)cc1,107%
19,O=[N+]([O-])c1cccc(/C=N/NC(=S)NC23CC4CC(CC(C4)C2)C3)c1,102%
20,O=C(CCCSc1nc(-c2ccc(Cl)cc2)cc(-c2ccc(Cl)cc2)n1)NO,9.44% (active)

row,SMILES,growth
1,CC(C)(C)c1ccc(S(=O)(=O)Oc2ccc(NC(=O)C3CCCCC3)cc2)cc1,32.4%
2,CS(=O)(=O)c1nccc(-c2c(-c3cccc(OCCN4CCOCC4)c3)nc3sccn23)n1,97.9%
3,COc1ccc(/C=C2\CCCC3=C2NC(N)=NC3c2ccc(OC)cc2)cc1 (stereo not given),112%
4,NC1=CC(=O)C(=O)c2cccnc21,98.7%
5,CCn1c(SCCc2ccccc2)nnc1-c1nn(-c2ccc(Cl)cc2Cl)c(-c2ccc(Cl)cc2)c1C,77.7%
6,S=c1cnc2ccccc2[nH]1,95%
7,S=C1N(c2ccccc2)CN(C2CCCCC2)CN1c1ccccc1,112%
8,O=C(COc1cccc(/C=C2\CSc3ccccc3C2=O)c1)c1ccc(Cl)cc1,96.2%
9,O=C(CCC(C(=O)c1ccccc1)c1ccccc1)c1ccccc1 (stereo not given),79.7%
10,O=C(c1ccccc1)N(C(=O)c1ccccc1)N1CCCC1,110%
11,COc1cc(-c2nc3ccccc3o2)cc(CN2CCCCC2)c1O,113%
12,COc1cccc(CNc2cccc3cn[nH]c23)c1O,110%
13,O=C(/C=C/C=C/c1c(C2CC2)nc2ccccc2c1-c1ccc(F)cc1)c1cccs1,-55% (active)
14,COc1ccc(C2CC(c3cc(OC)c(OC)c(OC)c3)=NN2)cc1 (stereo not given),55.1%
15,Nc1nccc(OCCO)n1,110%
16,NS(=O)(=O)c1ccc(Br)cc1,98.5%
17,Nc1c(Br)cc(Br)c2c1[nH]c(=O)c1ccccc12,86.5%
18,COc1ccc2c(c1)OC(N)=C(C#N)C2c1cc(OC)c(OC)c(OC)c1 (stereo not given),-48.6% (active)
19,CC(=O)O[C@@]12CO[C@@H]1C[C@H](O)[C@@]1(C)C(=O)[C@H](O)C3=C(C)[C@@H](OC(=O)[C@H](O)[C@@H](NC(=O)OC(C)(C)C)c4ccccc4)C[C@@](O)([C@@H](OC(=O)c4ccccc4)C12)C3(C)C (stereo not given in full),0.921% (active)
20,COc1ccc(/C=C2\CCCC3=C2NC(N)=NC3c2ccc(OC)c(OC)c2)cc1OC (stereo not given),46%
